PLK1 PBD block – PLK1 (human) polo-box domain binding inhibition; P53350; Plk1 PBD binding of FITC phosphopeptide, fluorescence polarization; Potency, µM, for inactives: max response, negative = inhibition, usual class: inhibitors; actives 2.8% (n = 360,000); AID 720504; also: series mostly up to about 57 µM; % is scaled to controls: 0 for no effect and ±100 for the full control effect; nearly all actives have a fitted effect of over 65% in size
Target sequence (P53350 whole entry, looked up, the tested form may be a part): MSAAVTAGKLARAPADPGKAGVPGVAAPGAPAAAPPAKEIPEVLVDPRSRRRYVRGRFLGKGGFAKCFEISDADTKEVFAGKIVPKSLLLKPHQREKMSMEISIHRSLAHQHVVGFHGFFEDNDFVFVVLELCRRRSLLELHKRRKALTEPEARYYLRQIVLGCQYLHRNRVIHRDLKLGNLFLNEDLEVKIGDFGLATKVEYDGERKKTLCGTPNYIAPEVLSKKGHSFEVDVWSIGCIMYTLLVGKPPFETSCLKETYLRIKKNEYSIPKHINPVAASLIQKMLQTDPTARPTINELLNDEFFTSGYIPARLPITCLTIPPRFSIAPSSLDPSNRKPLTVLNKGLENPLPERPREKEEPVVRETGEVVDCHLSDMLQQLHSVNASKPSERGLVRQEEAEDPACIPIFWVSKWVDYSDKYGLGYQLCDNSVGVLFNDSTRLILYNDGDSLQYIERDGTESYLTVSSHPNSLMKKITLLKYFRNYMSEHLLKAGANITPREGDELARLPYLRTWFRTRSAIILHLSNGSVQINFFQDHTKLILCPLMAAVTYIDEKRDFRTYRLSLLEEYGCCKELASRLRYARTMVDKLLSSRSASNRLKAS
Mito fusion act – blocks mitochondrial division or promotes mitochondrial fusion. Potency, µM (highest dose often 46.1 µM), inactives show at the highest dose growth rescue (activation), usual class: activators. actives 0.23% (n = 320,000). S. cerevisiae fusion-defective mutant growth rescue, CellTiterGlo 48 h; also: % of control where 0% means no effect; nearly all actives have a fitted effect of over 45% in size
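Compounds are tested for their ability to restore growth of mitochondrial fusion-defective yeast strains at non-permissive 37C in YPEG medium over 48 hours. Viability is quantified by luciferase luminescence.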
PKM2 activator – activators of human pyruvate kinase M2; Potency, µM (highest dose often 57.5 µM), without a hit: top-dose activation, most hits filed as activators; AID 1631; purified PKM2, Kinase-Glo ATP luminescence, activation; response scale: 0% is enzyme alone, no compound; P14618; actives 0.34% (n = 260,000); also: % is scaled to controls: 0 for no effect and ±100 for the full control effect; nearly all actives have a fitted effect of over 55% in size
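ATP formation by purified human PK-M2, quantified via coupled luciferase luminescence after 1 h at room temperature with 0.1 mM ADP and 0.5 mM PEP final.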
GLS inh – blocks human kidney-isoform glutaminase activity; O94925; GLS enzymatic activity, qHTS titration; Potency, µM (highest dose often 45.5 µM), for the others: at the top dose activity change, negative = inhibition, usual class: inhibitors; actives 0.21% (n = 410,000); also: % is scaled to controls: 0 for no effect and ±100 for the full control effect
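Assay buffer: 45 mM KH2PO4 pH 8.2, 0.02% Tween-20. hKGA acts on L-glutamine (1 mM solution added); product glutamate is reported by an oxidase/peroxidase Amplex Red coupling, with fluorescence taken at baseline and 30 min.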
GCN5L2 inh – GCN5L2 (KAT2A) acetyltransferase inhibition; actives 0.21% (n = 390,000); AID 504327; Potency, µM (top dose mostly 58.9 µM), inactives show at the top dose activity change, negative = inhibition, most hits filed as inhibitors; GCN5L2 HAT assay, ThioGlo1 CoA-SH fluorescence; Q92830; also: % is scaled to controls: 0 for no effect and ±100 for the full control effect
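Fluorescence readout, Ex340nm/Em540nm: ThioGlo1 (50uM final) reacts with free CoA thiol released as 20nM GCN5L2 acetylates H3(1-25) peptide (75uM) using acetyl-CoA (70uM). Compound and enzyme sat 15 min beforehand; 20 min room-temperature reaction.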
VDR inhibitor – vitamin D3 receptor (human) inhibition; P11473; VDR-SRC2-3 peptide fluorescence polarization, 2 h; Potency, µM, for the others: max response, negative = inhibition, hits mostly inhibitors; actives 0.93% (n = 400,000); also: % is scaled to controls: 0 for no effect and ±100 for the full control effect
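Signal is fluorescence polarization, reporting how far test compounds block the interaction of VDR with the SRC2-3 coregulator peptide after a 2 h room-temperature incubation.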
The depositor's hits bear a star; ? = inconclusive; . = no result shown; ! = a repeat was not active; [ ] = another dose, or the depositor's remark. Compounds with a hit are over-represented: about 3.4% of the library has one in this group of screens. Calls follow the shape of the dose curve; as a rule, active = well fitted curve in the direction sought with a large enough effect; inconclusive = small, poorly fitted or top-dose-only effect, or another doubt; inactive = no such curve, though single readings can be large; an effect the other way counts as inactive or inconclusive. Potency is read from the fitted curve at half-maximal effect.

SMILES	PLK1 PBD block	Mito fusion act	PKM2 activator	GLS inh	GCN5L2 inh	VDR inhibitor
COC(=O)c1ccc(C)c(NS(=O)(=O)c2ccc(C)c([N+](=O)[O-])c2)c1	?	9%	-1%	-1%	5%	1%
CC(C)OC(=O)Nc1ccc2nc(-c3cscn3)[nH]c2c1	.	.	.	3%	-14%	7%
COc1ccc(N(CC(=O)NCCc2ccccc2)S(=O)(=O)c2c(C)nn(C)c2C)cc1	.	.	.	4%	2%	-14%
Oc1ccccc1C(=S)N1CCCCC1	27µM*	0%	-7%	-9%	1%	-22%
C=CCSc1nc(-c2ccccc2)c(C#N)c(=O)[nH]1	-8%	-1%	-1%	22%	-25%	1%
Cc1nn(-c2ccc(Cl)cc2)c(Cl)c1/C=N/NC(=O)c1ccc(NS(=O)(=O)c2cccs2)cc1	24µM*	.	.	46%	.	?
NC1=NC(=O)C(Cc2ccc(F)cc2)S1 (stereo not drawn)	24µM*	1%	2%	-3%	-9%	-15%
CCOc1ccc2c(c1)C(C)=CC(C)(C)N2	-2%	0%	.	-7%	-10%	45µM*!
Cc1cc(Cl)nc(-n2nc(C)cc2C)n1	-6%	-6%	-5%	-3%	-5%	-12%
CCc1nnc(NS(=O)(=O)c2ccc(N/C=C\C(=O)c3ccc4ccccc4c3)cc2)s1	24µM*	-3%	8%	5%	-9%	-23%
CC1CCN(C(C)C(=O)Nc2ccccc2-c2ccccc2)CC1 (stereo not drawn)	-4%	1%	0%	1%	-6%	-5%
COc1ccccc1CNC(=O)C1CCN(S(=O)(=O)c2ccc3c(c2)CCCN3C(C)=O)CC1	.	.	.	-10%	-7%	11%
O=c1oc2ccccc2c(O)c1/C=N/c1ncccn1	-11%	1%	-6%	50%	-7%	-14%
OC[C@@H]1CN(Cc2ccc3c(c2)OCO3)C[C@H](n2cnc3c(N4CCN(c5ccccc5)CC4)ncnc32)O1	1%	.	.	17%	.	.
CC(C)(C)c1csc(NC(=O)CCS(=O)(=O)c2ccc(F)cc2)n1	1%	.	.	0%	.	.
Cn1c(/C=C/c2ccc(Br)cc2)c([N+](=O)[O-])c(=O)n(C)c1=O	-7%	-14%	.	3%	1%	50µM*
Cc1ccc(S(=O)(=O)N2CCN(CC(=O)N(CC(C)C)c3c(N)n(CC(C)C)c(=O)[nH]c3=O)CC2)c(C)c1	-7%	-9%	-5%	6%	-6%	2%
O=C(N/N=C1\CCCc2ccccc21)c1cccc([N+](=O)[O-])c1	-2%	1%	-4%	7%	32µM*	-2%
CC(=O)Nc1ccc(C(=O)Nc2cccc(S(=O)(=O)N(C)c3ccccc3)c2)cc1	-10%	-1%	.	-1%	-1%	-13%
Fc1ccccc1SCc1nnc(-c2ccccc2Br)o1	3.4µM*	2%	-8%	-10%	-17%	45µM*
CC(/C=C1\SC(=S)N(CCCC(=O)Nc2ccc(C(=O)O)c(O)c2)C1=O)=C\c1ccccc1	27µM*	-18%	-12%	30%	28%	?
CCOC(=O)c1cc(NC(=O)c2ccc(C)cc2)c(=O)n2c1oc1ccccc12	.	.	.	2%	-5%	4%
Cc1ccc(S(=O)(=O)Nc2ccc(C(N)=O)cc2)cc1[N+](=O)[O-]	15µM*	-5%	-3%	?	?	?
COC(=O)c1nn(-c2ccc(OC)cc2)c(=O)c2c(N)sc(C)c12	24µM*	.	-10%	-16%	-2%	?
COc1ccc(S(=O)(=O)N2CCCN(CC(=O)Nc3ccc(OC)c(Cl)c3)CC2)cc1	-24%	1%	20µM*	13%	-9%	6%
SMILES	PLK1 PBD block	Mito fusion act	PKM2 activator	GLS inh	GCN5L2 inh	VDR inhibitor
CSCC[C@H](NC(=O)c1ccc(Br)o1)c1nnc2ccccn12	11µM*	6%	6%	-14%	-10%	?
CCOC(=O)C1CCCN(C(=O)Cn2nc(C)n3c(cc4c(OC)cccc43)c2=O)C1 (stereo not drawn)	27µM*	1%	.	0%	-14%	-22%
COc1cc2c3c(c1)C(C)CC(C)(C)N3C(=O)C2=O (stereo not drawn)	-18%	2%	-2%	-14%	-1%	-26%
COc1ccc(C(=O)NC2(C(F)(F)F)NC(=O)N(CCCc3ccccc3)C2=O)cc1OC (stereo not drawn)	27µM*	0%	-1%	-7%	-3%	-9%
O=C(Oc1cc(-c2ccccc2)no1)c1ccc(Cl)cc1	24µM*	0%	-7%	27%	-3%[0.501 µM]	6%
O=c1[nH]c(=O)n([C@@H]2C[C@H](O)[C@H](CO)O2)cc1C(F)(F)F	.	.	.	.	6%[21.4 µM]	3%
COc1ccc(CNC(=O)c2ccc3c(c2)NC(=O)C(CS(=O)(=O)Cc2ccccc2Cl)N3)cc1 (stereo not drawn)	.	.	.	2%	-3%	5%
O=C(NCc1ccco1)c1cccnc1-c1nc2ccccc2s1	24µM*	-1%	3%	-2%	-6%	?
Fc1ccc(Cn2nnnc2C(c2cccs2)N2CCN(C3CCCCC3)CC2)cc1 (stereo not drawn)	6%	8%	-6%	-17%	-6%	-10%
CC(C)NC(=O)COc1ncnc2sccc12	-5%	1%	3%	-4%	32µM*	-10%
CCCNC(=O)NNC(=O)c1ccc(F)cc1	24µM*	-17%	1%	11µM*	-2%	?
Cc1ccc(C(C[N+](=O)[O-])c2c(C)[nH]n(-c3ccccc3)c2=O)cc1 (stereo not drawn)	-28%	-2%	-1%	11%	-2%	45µM*
Cn1c(SCCC#N)nnc1-c1ccc(F)cc1	.	6%	3%	.	8%	.
COc1ccc(C(=O)CCN2CCCC(C)C2)cc1 (stereo not drawn)	?	4%	.	0%	4%	71µM*
Nc1ccc(OCc2ccccc2)cc1[N+](=O)[O-]	-1%	.	.	5%	.	3%
COc1cccc(N2C(=O)CSC23C(=O)N(Cc2ccccc2)c2ccccc23)c1 (stereo not drawn)	.	.	.	-5%	-12%	15%
O=C(NCc1ccc(F)cc1)c1cccc(N2CCCS2(=O)=O)c1	.	.	.	-4%	20%	8%
Cc1n[nH]c(C)c1S(=O)(=O)N1CCCC(C(=O)NC2CCCCC2)C1 (stereo not drawn)	-9%	3%	3%	-4%	1%	1%
COc1ccc2oc(=O)c(/C(N)=N/NC(=O)c3ccncc3)cc2c1	24µM*	18%	-13%	-9%	1%	-23%
O=C(NCC(c1cccs1)S(=O)(=O)c1cccs1)c1ccc(Cl)cc1 (stereo not drawn)	.	.	.	-4%	-19%	9%
